Consider 40 molecules from PubChem BioAssay (NCI).

The panel holds about 83,000 compounds, 20% with a hit somewhere; the sample as a whole holds those more often.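 Treatment: one concentration, 48 hours, 96-well format. Scoring: percent growth, with anything below 10 considered active.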 Values without a mark were called inactive. Calls of active or inactive are those of the source.

This assay relates to A549/ATCC NSCLC. Put plainly: NCI-60 one-dose screen, 48 h (100 = growth as untreated, 0 = no growth, -100 = all killed). The note with it: 10 µM unless noted. Here is the method:
Growth inhibition of the A549/ATCC human Non-Small Cell Lung tumor cell line is measured as a screen for anti-cancer activity. Cells are grown in 96 well plates and exposed to the test compound for 48 hours. Compounds are tested at a single concentration, which is 10^-5 M for most compounds. The reported endpoint is percent growth (GI% or GIPRCNT), where numbers from 0 - 100% represent growth inhibition, and numbers from -100% - 0 represent cell death. For example, a value of 40 represents 60% growth inhibition. A value of 0 means no net growth occurred over the course of the experiment. A value of -40 indicates 40% of cells at the beginning of the experiment died by the end of the experiment. A value of -100 means all cells are dead at the end of the experiment.
NCI-60 Human Tumor Cell Lines Screen was performed using the standard one-dose NCI protocol, which is described in more detail at https://dtp.cancer.gov/discovery_development/nci-60/default.htm.
Compounds with GIPRCNT values below 10 were considered active. Activity score was based on GIPRCNT using the following formula: […]
Score is 0 for GIPRCNT values of 100 or above, 50 for GIPRCNT values of 0, and 100 for GIPRCNT values of -100.
As to `O=C(c1ccccc1)c1cc2ccccc2oc1=O`, the growth is 95.9%.
As to `Nc1nc2ncc(CNc3ccc(C(=O)NC(CCC(=O)NC(CCC(=O)NC(CCC(=O)NC(CCC(=O)NC(CCC(=O)O)C(=O)O)C(=O)O)C(=O)O)C(=O)O)C(=O)O)cc3)nc2c(=O)[nH]1` (stereo not given), the growth was 104%.
In the case of `CN1CCC(c2ccccc2)(c2ccccc2)C(=O)C1` it was 79.7%; in that of `Cc1ccccc1N=C(N)Nc1ccccc1C` (tested in a mixture with another compound), 74.4%.
In the case of `CCCCCCCCCCCCCCCc1ccc(C(=O)C[n+]2ccccc2)cc1`, the growth is -95% (active).
Take `O=C(Cc1ccccc1)C(F)(F)F`: the growth was 105%.
For `N#CC(I)CS(=O)(=O)c1ccccc1` (stereo not given), the growth is 93.3%.
On to `O=[N+]([O-])c1ccc([I+]c2ccccc2)cc1`, for which the growth is -71.6% (active).
In the case of `CC12CCC(O)CC1=CCC1C2CCC2(C)C3=NN=CC3CC12` (stereo not given) it was 104%; in that of `CCCCCCCCCCCC[n+]1ccc(CCCCCCCCC)cc1`, -44.8% (active).
In the case of `O=C/C=C/c1ccc([N+](=O)[O-])cc1`, the growth is 93.4%.
Regarding `C[n+]1ccccc1C[n+]1ccccc1`, the growth was 107%.
As for `CC1=CC(=O)C=CC1(C)C(Cl)(Cl)Cl` (stereo not given), the growth was 68.4%.
As for `O=C1C=CC(=O)N1c1ccccc1`, the growth is 102%.
Consider `c1csc(-c2[nH]nc3c2CCc2ccccc2-3)c1`, for which the growth was 89.1%.
On to `Cc1onc(-c2ccccc2)c1C(=O)N/N=C/c1cc(Cl)cc(Cl)c1O`, for which the growth was 21.9%.
For `COc1cc(/C=C/c2ccnc3ccccc23)cc(OC)c1OC` the value was 37%; for `CN=C(N)N/N=C(\C)c1ccc2c(c1)Cc1ccccc1-2`, -66.4% (active).
In the case of `COC(=O)[C@]1(C)CCC[C@]2(C)c3ccc(C(C)C)cc3C(=O)[C@@H](Br)[C@@H]12` it was 90.1%.
In the case of `COc1ccc2nc3cc([N+](=O)[O-])ccc3c(NNc3ccccc3)c2c1` it was 95.2%; in that of `COc1c(C)c2c(c(O)c1C/C=C(\C)CCC(=O)O)C(=O)OC2`, 11.6%.
Take `CC(C)(C)c1ccc(CCO)cc1`: the growth was 103%.
As to `COc1ccc2nc3cc(Cl)ccc3c(NCCCCCN3CCCCC3)c2c1`, the growth was -33.1% (active).
Take `COc1cccc2c1C(=O)c1c(O)c3c(c(O)c1C2=O)C[C@@](O)(C(=O)CO)C[C@@H]3OC1CC(OC(C)=O)C(OC(C)=O)C(C)O1` (stereo not given in full): the growth is -44.6% (active).
`CCc1cnc2ccccc2c1/C=C/c1ccc(N(C)C)cc1`: the growth is 33%.
As to `COc1cc(NCc2ccc3nc(N)nc(N)c3c2C)cc(OC)c1OC` (tested in a mixture with another compound), the growth is 36.9%.
With `S=C1SCN(Cc2cccs2)CN1Cc1cccs1`, the growth was 96.8%.
In the case of `Cn1ccc(=Nc2ccc(NC(=O)c3ccc(N=c4ccn(C)c5ccc([N+](=O)[O-])cc45)cc3)cc2)cc1` it was 65.5%; in that of `CCOC(=O)NC(/C=C/c1ccccc1)NC(=O)OCC`, 95.7%.
Consider `O=C(c1ccccc1)C(Br)C(Br)c1ccccc1` (stereo not given), for which the growth was 99.2%.
In the case of `S=C(S)OCN1CCOCC1`, the growth was 91.6%.
For `CN1CCC(CN2c3ccccc3Sc3ccccc32)C1` (stereo not given), the growth is 90.7%.
Take `[Cl-].[Rh+3].c1ccc(-c2ccnc3c2ccc2c(-c4ccccc4)ccnc23)cc1.c1ccc(-c2ccnc3c2ccc2c(-c4ccccc4)ccnc23)cc1.c1ccc(-c2ccnc3c2ccc2c(-c4ccccc4)ccnc23)cc1`: the growth was -0.367% (active).
Consider `NNc1ccc(Cl)cc1Cl`, for which the growth was 82.9%.
As for `NC(=S)N/N=C\c1nccc2c(N)cccc12`, the growth is 12.4%.
For `Cc1nn(CCO)c(C)c1N=[N+]([O-])c1c(C)nn(CCO)c1C` the value was 50.5%; for `CCN(CC)CCNC(Cc1ccccc1)c1ccc(OCc2ccccc2)cc1` (stereo not given), 69.6%.
As to `CC1(C)OCC(COC(c2ccccc2)(c2ccccc2)c2ccccc2)O1` (stereo not given), the growth is 86.3%.
On to `CCC(=O)c1cc([N+](=O)[O-])c(Br)s1`, for which the growth was 105%.
`NNc1cccc([N+](=O)[O-])c1`: the growth is 96.7%.
